Assay outcomes from PubChem BioAssay.
Pf growth 96h: P. falciparum growth inhibition at 96 hours. Potency, µM (top dose mostly 28.7 µM), without a hit: top-dose activity change, negative = inhibition, usual class: inhibitors. AID 504834. 320,000 compounds, 6.9% hits. P. falciparum luciferase reporter growth, 96 h; also: potency is read from the fitted curve at half-maximal effect; % is scaled to controls: 0 for no effect and ±100 for the full control effect
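Luminescence readout: decreased luciferase signal marks inhibited growth of reporter-expressing P. falciparum in infected red cells (2% hematocrit, 0.05% parasitemia final), exposed to compound two generations (96 h, 37 C, 5% CO2).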
Pf growth 48h: inhibits P. falciparum growth in the first generation, 48 h. P. falciparum luciferase growth in erythrocytes, 48 h. Potency, µM (series often up to 28.7 µM), for the others: at the highest dose activity change, negative = inhibition, most hits filed as inhibitors. 310,000 compounds, 5.9% hits. AID 504832; also: potency is read from the fitted curve at half-maximal effect; % is scaled to controls: 0 for no effect and ±100 for the full control effect
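Erythrocytes infected with P. falciparum carrying an integrated firefly luciferase reporter (2% hematocrit, 0.1% parasitemia final) were exposed to compounds in RPMI 1640 with 0.5% Albumax at 37 C, 5% CO2. Growth inhibition was scored as reduced luminescence.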
CHX counter: counter-screen for Shiga toxin inhibitors: cycloheximide protein synthesis inhibition. cell reporter, cycloheximide protein synthesis inhibition counterscreen. max response, %. 300,000 compounds, 12% hits; in the data active = max response mostly above about 13%, no sharp cut-off; inactive = mostly below about 14%; also: read at 38.3 µM for the half of the compounds with a filed dose; 0% is about no effect
Marburg entry inh: blocks Marburg virus binding to or entry into cells. Marburg virus pseudotyped entry inhibition, cell reporter. 300,000 compounds, 1.8% hits. Potency, µM (highest dose often 37.8 µM), without a hit: at the top dose activity change, negative = inhibition, most hits filed as inhibitors. AID 540276; calls by dose curve; tested in HEK293 cells; also: potency is read from the fitted curve at half-maximal effect; % is scaled to controls: 0 for no effect and ±100 for the full control effect
Shiga toxin inh: inhibitors of Shiga toxin in Vero cells | Vero cells, Shiga toxin protein synthesis inhibition reporter | inhibition, % at 38.7 µM | 290,000 compounds, 9.2% hits | AID 2315; in the data active = inhibition mostly above about 28%, no sharp cut-off; inactive = mostly below about 43%; also: 0% is about no effect
Lassa entry inh: Lassa virus entry inhibition | Lassa virus pseudotype entry inhibition, cell reporter | 300,000 compounds, 1.2% hits | Potency, µM (doses to about 37.9 µM), inactives show at the highest dose activity change, negative = inhibition, actives largely listed as inhibitors; calls by dose curve; tested in HEK293 cells; also: potency is read from the fitted curve at half-maximal effect; % is scaled to controls: 0 for no effect and ±100 for the full control effect; nearly all actives have a fitted effect of over 50% in size
The depositor's hits bear a star; [ ] = remark or other dose. This is a sample that favours compounds with a hit; in the whole collection about 19% have one here. Unless noted, calls follow the shape of the dose curve; as a rule, active = well fitted inhibition curve with a large enough effect; inconclusive = small, poorly fitted or top-dose-only effect, or another doubt; inactive = no such curve, though single readings can be large or run the other way.

What do the screens show for `CNC(C)C#Cc1ccc2sc3cccc(OC)c3c(=O)c2c1` (stereo unspecified)?
Pf growth 96h: inconclusive; Pf growth 48h: inconclusive; CHX counter: 12*; Shiga toxin inh: 19*

How did N#CCC(=O)Nc1ccc(C(=O)OCC(=O)Nc2ccccc2-c2ccccc2)cc1 do in these assays?
Pf growth 96h: -12%; Pf growth 48h: inconclusive; CHX counter: -1; Marburg entry inh: 2%[46.1 µM]; Shiga toxin inh: -8; Lassa entry inh: 8%

Results for COc1cc(OC)cc(C(=O)Nc2cccc3c2CCCC3)c1 ?
Pf growth 96h: -15%; Pf growth 48h: -5%; CHX counter: 7; Marburg entry inh: inconclusive; Lassa entry inh: 14%[46.1 µM]

How did Oc1ccc(Oc2ccc(Oc3ccc(O)cc3)cc2)cc1 do in these assays?
Pf growth 96h: 10%; Pf growth 48h: 21%; CHX counter: 17*

How did CCNc1ccc(-c2nc(-c3ccncc3)no2)cc1[N+](=O)[O-] do in these assays?
Marburg entry inh: -14%[46.1 µM]; Lassa entry inh: 3%[46.1 µM]

What do the screens show for `O=C(NCCO)/C(=C\c1cccc([N+](=O)[O-])c1)NC(=O)c1ccco1`?
Pf growth 96h: -5%; Pf growth 48h: 23%; CHX counter: -8; Shiga toxin inh: -16

How did Cc1ccc(C(=O)N2CCc3cc(CNC(=O)c4ccccc4F)ccc32)cc1 do in these assays?
Lassa entry inh: -18%[46.1 µM]

Results for CCCc1ccc(OCCNC(=O)CC)cc1 ?
Pf growth 48h: 0%; CHX counter: 16*; Marburg entry inh: 5%; Shiga toxin inh: 22; Lassa entry inh: inconclusive

What do the screens show for `CN(C)CCNc1nc2sc3c(c2c(=O)n1-c1ccc(F)cc1)CCCCC3`?
Pf growth 96h: inconclusive; Pf growth 48h: 10µM*; CHX counter: -3; Marburg entry inh: inconclusive; Shiga toxin inh: -9; Lassa entry inh: inconclusive

Results for Cc1cc2ccccn2c1C(=O)c1nc(NCc2ccco2)ncc1Cl ?
Pf growth 96h: 0%; Pf growth 48h: inconclusive; CHX counter: 12; Marburg entry inh: -2%[46.1 µM]; Shiga toxin inh: -2; Lassa entry inh: -10%[46.1 µM]

How did Cc1coc2c(C)c3oc(=O)c(CCC(=O)NCCCN4CCOCC4)c(C)c3cc12 do in these assays?
Pf growth 96h: inconclusive; Pf growth 48h: inconclusive; CHX counter: -3; Shiga toxin inh: -11

How did O=C(Nc1ccc([N+](=O)[O-])cc1Br)c1cc2ccccc2nc1Cl do in these assays?
Pf growth 96h: 0.33µM*; Pf growth 48h: 0.19µM*; CHX counter: 2; Marburg entry inh: inconclusive; Shiga toxin inh: -2; Lassa entry inh: -43%

How did COC(=O)c1sc(NC(=S)NC(=O)c2ccccc2F)nc1C do in these assays?
Pf growth 96h: -17%; Pf growth 48h: 239%; CHX counter: 51*; Marburg entry inh: 9%[46.1 µM]; Shiga toxin inh: 160*; Lassa entry inh: 13%[46.1 µM]

How did OCC1CCCN(Cc2ccc(-c3ccccc3)cc2)C1 (stereo unspecified) do in these assays?
Pf growth 96h: 25%; Pf growth 48h: 10%; CHX counter: 21; Marburg entry inh: -10%; Shiga toxin inh: 28; Lassa entry inh: 1%

How did CCOc1ccc(CNS(=O)(=O)c2ccc3c(c2)CC(=O)N3C)cc1 do in these assays?
Pf growth 96h: inconclusive; Pf growth 48h: 4%; CHX counter: -3; Shiga toxin inh: 6

What do the screens show for `COc1ccc(C)cc1S(=O)(=O)Nc1cccc(C)c1`?
Pf growth 96h: 46%[5.75 µM]; Pf growth 48h: -4%[5.75 µM]; CHX counter: 0; Marburg entry inh: -2%[46.1 µM]; Shiga toxin inh: 13; Lassa entry inh: -9%[46.1 µM]

What do the screens show for `O=C(N/N=C/c1ccccc1)C(=O)N/N=C/c1ccccc1`?
Pf growth 96h: 2%; Pf growth 48h: 15%; CHX counter: -7; Marburg entry inh: inconclusive; Shiga toxin inh: 20; Lassa entry inh: 0%[46.1 µM]

How did O=[N+]([O-])c1ccc(Nc2ccc(F)cc2)nc1 do in these assays?
Pf growth 96h: 29%; Pf growth 48h: 40%; CHX counter: 15*; Marburg entry inh: inconclusive; Shiga toxin inh: 32*; Lassa entry inh: 16%

How did Cc1ccc(Nc2nc3ccccc3s2)c(C)c1 do in these assays?
Pf growth 96h: 186%; Pf growth 48h: 265%; CHX counter: 47*; Marburg entry inh: 8.2µM*; Shiga toxin inh: 94*; Lassa entry inh: 10µM*

How did O=C(CSc1nc(-c2ccco2)cc(C(F)(F)F)n1)Nc1ccccc1C(F)(F)F do in these assays?
Pf growth 96h: 7.4µM*; Pf growth 48h: 18%; CHX counter: 6; Marburg entry inh: inconclusive; Shiga toxin inh: 10; Lassa entry inh: inconclusive

How did CCCn1nnc(NC(=O)c2sc3ccccc3c2Cl)n1 do in these assays?
Pf growth 48h: 121%; CHX counter: 41*; Marburg entry inh: 16%; Shiga toxin inh: 100*; Lassa entry inh: 17%

What do the screens show for `CC(C)Cc1cc(C(=O)Nc2ccc(F)cc2F)no1`?
Pf growth 96h: inconclusive; Pf growth 48h: 77%; CHX counter: 56*; Shiga toxin inh: 90*

What do the screens show for `Cc1cc2nc(-c3ccc(SCC(=O)NC(C)C)nc3)[nH]c2cc1C`?
Pf growth 96h: -26%; Pf growth 48h: inconclusive; CHX counter: 45*; Shiga toxin inh: active

What do the screens show for `O=C1CCCN2N=C(SCC(=O)Nc3cccc(F)c3)SC2=N1`?
Pf growth 96h: -1%; Pf growth 48h: inconclusive; CHX counter: -1; Marburg entry inh: inconclusive; Shiga toxin inh: 15; Lassa entry inh: -16%[46.1 µM]

How did Oc1c(CN2CCCCC2)ccc2cccnc12 do in these assays?
Marburg entry inh: inconclusive; Lassa entry inh: -15%[46.1 µM]

How did O=C(CCn1ccc2ccccc21)NC1CCCc2ccccc21 (stereo unspecified) do in these assays?
Pf growth 96h: -90%; CHX counter: -2; Marburg entry inh: inconclusive; Shiga toxin inh: -3; Lassa entry inh: -19%

Results for Cc1cc(CNC(=O)CCc2nnc(CCCCc3ccccc3)o2)nn1C ?
Pf growth 96h: 20%; Pf growth 48h: 7%; CHX counter: -2; Marburg entry inh: 5%[46.1 µM]; Shiga toxin inh: -17; Lassa entry inh: -22%

Results for CC(C)N1CCc2c(sc(NC(=O)c3ccco3)c2C(N)=O)C1 ?
Pf growth 96h: inconclusive; Pf growth 48h: 0.47µM*; CHX counter: 21*; Marburg entry inh: 15%[46.1 µM]; Shiga toxin inh: 39; Lassa entry inh: 28%[46.1 µM]

Results for O=C(Nc1ccc(-c2cn3ccsc3n2)cc1)c1ccc(F)c(S(=O)(=O)N2CCOCC2)c1 ?
Pf growth 96h: 9.3µM*; Pf growth 48h: 0%; CHX counter: 17; Marburg entry inh: 1%; Shiga toxin inh: 19; Lassa entry inh: -15%

What do the screens show for `CCOC(=O)c1nn(-c2ccc(Br)cc2)cc1C(=O)c1cccc2ccccc12`?
Pf growth 96h: 48%; Pf growth 48h: 57%; CHX counter: 2; Marburg entry inh: 5.8µM*; Shiga toxin inh: -2; Lassa entry inh: inconclusive

How did COc1ccc(NC(=O)c2ccc3ccccc3n2)cc1S(=O)(=O)N1CCCCC1 do in these assays?
Pf growth 96h: -23%; Pf growth 48h: 45%; CHX counter: 38*; Marburg entry inh: inconclusive; Shiga toxin inh: 44; Lassa entry inh: inconclusive
